Measurements: the OligoGym collection
Note: reference of the scale not given here.

These sequences were tested against TRMT1 (assay: pooled miR-30 sensor sort-seq; sequence = guide strand). Conditions: shRNA.
With TCTCTGATAGTCGCTCCCGTTT the sensor-assay potency score (higher = more potent) was -1.66.
For TTGCGTGTCCTTCTCTCCTGGA, the sensor-assay potency score (higher = more potent) was -0.847.
Sequence TCTCCTGGAACCTTGATCTGGA has a sensor-assay potency score (higher = more potent) of -0.0549.
In the case of TAGAAGTCAGCGCTGATGCTGA, the sensor-assay potency score (higher = more potent) is reported as -0.13.
Sequence TTGAGCTGGACATTCCGGCGTA has a sensor-assay potency score (higher = more potent) of 0.567.
Work on TTTGCGTGTCCTTCTCTCCTGG yielded a sensor-assay potency score (higher = more potent) of 0.33.
TAGTCTCTGATAGTCGCTCCCG gave a sensor-assay potency score (higher = more potent) of -0.643.
TAGTACAGAGGCACGTCCGGGA showed a sensor-assay potency score (higher = more potent) of -0.101.
For TCGTTTGCAACCACAGATCTGA, the sensor-assay potency score (higher = more potent) was -0.44.
TCATTGAGCTGGACATTCCGGC was tested, and the sensor-assay potency score (higher = more potent) was 0.0258.

Each sequence was assayed against TRO in the same assay as above. Conditions: shRNA.
Work on TTGGTCAGCATTTGGAGTCTGG yielded a sensor-assay potency score (higher = more potent) of 0.322.
TTCATCTTGCTAGTCTCGTGGT showed a sensor-assay potency score (higher = more potent) of 0.132.
Work on TAGTATTAGATGCACTGCCAAA yielded a sensor-assay potency score (higher = more potent) of -1.27.
Sequence TTTCATCTTGCTAGTCTCGTGG has a sensor-assay potency score (higher = more potent) of 0.184.
Work on TAGTGCTCAGTGTACCACCAAA yielded a sensor-assay potency score (higher = more potent) of -1.66.
For TTGATGGGGATCTTTGTCTGGT, the sensor-assay potency score (higher = more potent) was -0.592.
Sequence TTGAGTGCACTGCCAAAGCTGA has a sensor-assay potency score (higher = more potent) of -0.944.
Sequence TTGGGTGTGTCCTTGGTCGTTC has a sensor-assay potency score (higher = more potent) of 0.127.
Work on TTAGTAATAGTCTTTATAGGGG yielded a sensor-assay potency score (higher = more potent) of -0.72.
With TTGAGCACACTGCCAAAGCTGG the sensor-assay potency score (higher = more potent) was -0.914.
For TACACCACTAAAGCCAGCCGTG, the sensor-assay potency score (higher = more potent) was -1.01.
In the case of TAAAATGGCCACATCTCGCGGT, the sensor-assay potency score (higher = more potent) is reported as 0.238.

The sequences below were run against TRPC4 in the same assay as above. Conditions: shRNA.
With TATACTAGAGTCCTCTTCTTTT the sensor-assay potency score (higher = more potent) was -1.18.
TAACACACATTGTTCACTGAGA gave a sensor-assay potency score (higher = more potent) of -0.436.
Work on TTGAATGGACACACTCTCTTTC yielded a sensor-assay potency score (higher = more potent) of -0.228.
Work on TATTTCTCTCAAGTGGTCCTGC yielded a sensor-assay potency score (higher = more potent) of 0.27.
TATTGTTCCAAAACTTTCTGGC was tested, and the sensor-assay potency score (higher = more potent) was 0.627.
TTCTCTGGAACTTCTCGTCTGA was tested, and the sensor-assay potency score (higher = more potent) was -0.126.
TAGATGTTGAGTCTGGAGCGTG showed a sensor-assay potency score (higher = more potent) of -0.516.
Work on TTTGGTATTATAGGAACCGTGT yielded a sensor-assay potency score (higher = more potent) of -0.294.
In the case of TTGACGAGCAACTTCTTCTGAA, the sensor-assay potency score (higher = more potent) is reported as 0.0812.
Sequence TTGAGTAGAACAACCAGAGAGA has a sensor-assay potency score (higher = more potent) of -0.452.
In the case of TATGAGACTATTGTCATCTCGG, the sensor-assay potency score (higher = more potent) is reported as 0.182.
Sequence TTCTTTTGCATGTTTCTCCTTT has a sensor-assay potency score (higher = more potent) of 0.299.

Each sequence was assayed against TRPM3 in the same assay as above. Conditions: shRNA.
TTTCTTGAGCTCATCATCGGTT showed a sensor-assay potency score (higher = more potent) of 0.21.
Work on TTGTCTTCGAAGTTTCACCTCT yielded a sensor-assay potency score (higher = more potent) of 0.148.
TTTCTCATTCTGAAGCACGGAG was tested, and the sensor-assay potency score (higher = more potent) was -0.126.
TTGTCTTTCATATTGACCGAAT was tested, and the sensor-assay potency score (higher = more potent) was -0.665.
TTCTATACCACCTTTGTCTTTC was tested, and the sensor-assay potency score (higher = more potent) was 0.0572.
Sequence TATTTTACCATCCTCTCGGGTC has a sensor-assay potency score (higher = more potent) of -0.479.
